# Source: PubChem BioAssay (National Center for Advancing Translational Sciences (NCATS))
# GoLoco inh red: inhibitors of human Gai1-RGS12 GoLoco interaction (red fluorophore). P63096. Gai1:RGS12 GoLoco peptide FP, rhodamine, 10 min. Potency, µM (titrated, usually from 61.6 µM), usual class: inhibitors. 230,000 tested, 0.44% active. AID 880; active = well fitted inhibition curve with a large enough effect, not every such curve was filed as active; inactive = no such curve, though single readings can be large or run the other way; also: nearly all actives have a fitted effect of over 30% in size
# Tau fibril ThT: inhibitors of human tau fibril formation, thioflavin T binding; P10636; recombinant tau K18 P301L, heparin-induced fibrillization, ThT fluorescence; Potency, µM (doses to about 57.4 µM), actives largely listed as inhibitors; 270,000 tested, 2.1% active; AID 1460; also: nearly all actives have a fitted effect of over 55% in size
# Target sequence (P10636 561-689 P618L limits assumed): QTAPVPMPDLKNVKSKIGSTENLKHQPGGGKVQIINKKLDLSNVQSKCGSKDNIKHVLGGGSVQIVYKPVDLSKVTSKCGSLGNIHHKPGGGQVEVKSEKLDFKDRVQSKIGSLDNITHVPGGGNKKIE
#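 Using a mix of unlabeled (15 uM) and Alexa 594-labeled (0.24 uM) tau K18 P301L, heparin-triggered fibrillization over 6 hr at 37 C was scored by ThT fluorescence.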
# Tau fluor counter: counter-screen for tau fibril formation inhibitors. tau K18 P301L (four-repeat tau fragment) Alexa594 fluorescence, heparin fibrillization. Potency, µM (top dose mostly 57.7 µM). 280,000 tested, 0.93% active; also: nearly all actives have a fitted effect of over 55% in size
#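 Human K18 P301L tau (15 uM unlabeled plus 0.24 uM Alexa 594-labeled, final) in 100 mM sodium acetate pH 7 was mixed with compound and 20 uM heparin and incubated 6 hr at 37 C.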
# TexasRed fluor: Texas Red fluorescence interference in TRb-SRC2 counter-screen; TRb/SRC2 Texas Red total fluorescence interference; Potency, µM (highest dose often 106 µM); 280,000 tested, 0.29% active; AID 1479; active = well fitted curve in either direction with a large enough effect; inconclusive = small, poorly fitted or top-dose-only effect
#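 Flags fluorescent or light-absorbing compounds by total fluorescence, S + 2P, at 555 nm excitation and 632 nm emission. Mixture: 20 nM Texas Red SRC2 peptide, 0.6 uM human TRb LBD, 1 uM T3, 5% DMSO; compound exposure 5 h at ambient temperature.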
# TRb-SRC2 inh: TRbeta-SRC2 interaction inhibition; P10828; TRbeta-SRC2 peptide binding, fluorescence polarization; receptor liganded with 1 µM T3; Potency, µM (titrated, usually from 106 µM), most hits filed as inhibitors; 280,000 tested, 0.065% active; also: nearly all actives have a fitted effect of over 50% in size
# Target sequence (P10828 whole entry, looked up): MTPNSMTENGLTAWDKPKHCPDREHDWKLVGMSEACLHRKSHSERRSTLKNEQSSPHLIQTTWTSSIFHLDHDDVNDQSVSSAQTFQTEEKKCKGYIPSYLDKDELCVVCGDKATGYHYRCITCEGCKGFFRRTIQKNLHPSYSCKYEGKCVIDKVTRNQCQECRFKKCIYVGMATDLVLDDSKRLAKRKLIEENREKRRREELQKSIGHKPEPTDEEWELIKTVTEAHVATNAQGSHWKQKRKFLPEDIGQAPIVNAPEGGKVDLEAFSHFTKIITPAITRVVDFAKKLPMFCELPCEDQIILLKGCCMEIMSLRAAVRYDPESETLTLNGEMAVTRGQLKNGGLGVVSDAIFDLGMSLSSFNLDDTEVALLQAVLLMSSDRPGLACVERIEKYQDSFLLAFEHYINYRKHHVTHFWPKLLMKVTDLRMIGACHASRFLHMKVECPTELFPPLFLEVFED
#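 Human TRb ligand-binding domain (0.6 uM) is mixed with 20 nM Texas Red SRC2 peptide and 1 uM T3; after compound addition and 5 hr at ambient temperature, polarization is measured and normalized to unbound and bound controls.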
# Tau fibril FP: blocks human tau fibril formation measured by polarization; P10636; 280,000 tested, 0.39% active; K18 P301L tau heparin fibrillization, Alexa594 FP, 6 h; AID 1468; Potency, µM (titrated, usually from 57.7 µM), hits mostly inhibitors; also: nearly all actives have a fitted effect of over 55% in size
#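 Recombinant K18 P301L […], labeled with Alexa 594 at 0.24 uM over 15 uM unlabeled; heparin inducer 20 uM final; 37 C, 6 hr; FP endpoint.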
# Hits are given with their value; - = inactive; ? = inconclusive; . = no result given; ! = not confirmed by another sample; [ ] = remark or other dose. Only some compounds are listed: those with a hit (about 3.2% of all), similar ones and a draw of the others. Unless noted, calls follow the shape of the dose curve; as a rule, active = well fitted curve in the direction sought with a large enough effect; inconclusive = small, poorly fitted or top-dose-only effect, or another doubt; inactive = no such curve, though single readings can be large; an effect the other way counts as inactive or inconclusive.
SMILES,GoLoco inh red,Tau fibril ThT,Tau fluor counter,TexasRed fluor,TRb-SRC2 inh,Tau fibril FP
CCOc1ccc2[nH]c(=O)c(CN(Cc3ccco3)Cc3nnnn3Cc3ccccc3)cc2c1,-,?,-,-,-,-
CCOc1ccc(-c2nc(SCC(=O)Nc3ccc4c(c3)OCO4)c(-c3ccc(F)cc3)[nH]2)cc1,.,?,?,-,-,-
O=C(O)COc1ccccc1/C=N/Nc1ccc(S(=O)(=O)Nc2ccc(Cl)cc2)cc1[N+](=O)[O-],-,14µM,?,-,-,?
CN(C)c1ccc(NC(=O)c2cnsn2)cc1,-,10µM,-,-,-,-
C[C@@]12C=Cc3occc3C1CC[C@@]13C[C@@H](CCC12)[C@@](O)(CO)C3 (stereo partly specified),-,11µM,?,?,-,10µM
CC(C)OC(=O)c1cn(Cc2c(F)cccc2F)c2sc(-c3ccc(NC(=O)C(C)C)cc3)c(CN(C)Cc3ccccc3)c2c1=O,.,.,.,-,-,.
O=C(CCC(=O)Nc1ccccc1)N/N=C/C=C/c1ccccc1,-,-,-,-,-,-
O=C1C(NS(=O)(=O)c2ccc(Cl)cc2)=C(N2CCCCC2)C(=O)c2ccccc21,-,16µM,?,-,-,?
NC(=O)c1cc(N)ccc1N1CCCC1,-,?,-,45µM[fluorescent],40µM,?
Nc1ncnc2c1nc(-c1ccccc1)n2[C@H]1O[C@@H](CO)[C@@H](O)[C@H]1O,-[14.2 µM],.,.,.,.,.
C=CC[n+]1c(/C=C2\C=Cc3cc(C)ccc3N2CC)ccc2ccccc21,-,3.5µM,14µM[fluorescent],-,-,-
COc1ccc(Nc2nc3ccccc3nc2-n2nc(C)cc2C)cc1,-,-,?,-,-,-
COc1ccc2c(c1)O[C@H](c1ccc3c(c1)OCO3)[C@@H](OC(=O)Nc1ccc(OC(F)F)cc1)C2=O,-,-,-,-,-,-
CCN(CC)S(=O)(=O)c1ccc(C(=O)NCCc2cc3c(OC)ccc(OC)c3[nH]c2=O)cc1,-,-,-,-,-,-
O=C(Cn1cc(/C=N/NC(=O)c2cccc3ccccc23)c2ccccc21)Nc1ccc(F)cc1,-,-,?,-,-,-
COc1ccc2nc(N=NC3=C(O)CC(C)(C)CC3=O)sc2c1,-,16µM,-,-,-,-
N#Cc1cc2cc3c(cc2nc1SCC(=O)OC1CCCCC1)OCO3,-,-,-,-,-,-
S=C(Nc1ccc2nsnc2c1)N1CCCC1,-,25µM,-,-,?,?
Cc1ccc(Cl)cc1Nc1nc(-c2sc(NC(=O)c3ccccc3)nc2C)cs1,-,?,?,-,-,-
CCOc1ccc(N2C(=O)C3Sc4[nH]c(=O)sc4C(/C=C/c4ccccc4)C3C2=O)cc1 (stereo unspecified),-,14µM,?,-,-,-
CCOC(=O)c1ccc(NC(=O)Nc2cc3c(cc2N2CCCC2)n(C)c(=O)n3C)cc1,.,?,14µM[quencher],-,-,-
Cc1ccc(C(OCC(C)(C)C[N+](C)(C)C)c2ccccc2)cc1 (stereo unspecified),8.9µM,-,-,-,-,-
Cc1cccc(N2CCN(C(=O)Cn3nc(C)n4cccc4c3=O)CC2C)c1 (stereo unspecified),.,?,-,-,-,?
C=CCNC(=S)Nc1ccc(C)c(S(=O)(=O)N2CCCCC2)c1,-,-,-,-,-,-
COc1ccc(NC(=O)c2ccc(-c3ccc([N+](=O)[O-])cc3)o2)cc1,-,1.3µM,?,32µM[quencher],?,-
SMILES,GoLoco inh red,Tau fibril ThT,Tau fluor counter,TexasRed fluor,TRb-SRC2 inh,Tau fibril FP
CN(C)S(=O)(=O)c1ccc(C(=O)NCCSc2ccccc2)cc1,-,-,-,-,-,-
CCC[n+]1c(C)sc2c(OC)ccc(OC)c21,-,35µM,-,-,-,32µM
COc1ccccc1NS(=O)(=O)c1ccc(N/N=C/c2ccccc2OCC(=O)O)c([N+](=O)[O-])c1,-,10µM,?,-,-,-
Cc1ccc(NC(c2nnc(-c3ccccc3)o2)c2ccccc2F)c([N+](=O)[O-])c1 (stereo unspecified),.,?,-,251µM[quencher],-,-
COC(=O)C/C=C\[C@@H](C)[C@@H](/C=N\O[C@@H](C)CN1CCCc2nc(C)c(C)cc21)OC,.,-[11.5 µM],-[11.6 µM],-[11.2 µM],-[11.2 µM],-[11.6 µM]
COCCNC(=O)Nc1ccc2nc(-c3cccs3)c(-c3cccs3)nc2c1,-,?,16µM[quencher],-,-,16µM
CC(=O)c1ccc(NC(=O)Cn2c3ncccc3c(=O)n2-c2ccc(C)cc2)cc1,.,-,?,89µM[quencher],?,?
COc1ccc(Nc2sc(C(=O)Nc3cccc(Cl)c3)c(N)c2C(=O)Nc2ccccc2OC)cc1,-,?,11µM[quencher],-,-,-
COc1cccc([C@@H]2Oc3ccc(OC)cc3C(=O)[C@H]2OC(=O)NS(=O)(=O)c2ccc(C)cc2)c1,-,-,-,-,-,-
CCCS(=O)(=O)c1ncc(Cl)c(C(=O)Nc2c(C(=O)Nc3ccccc3)oc3ccccc23)n1,.,7.1µM,?,?,-,-
COc1ccc2c(c1)OC/C(=C/c1ccc(OC)c(OC)c1)C2=O,-,11µM,?,-,-,-
Cc1ccc(Nc2ncnc3c2nc2n3CCCC2)c(Br)c1,.,-,-,20µM[quencher],-,-
O=C(N/N=C/c1c[nH]c2ccc(Br)cc12)c1ccccn1,-,?,-,-,-,-
O=C1N=c2ccccc2=C1c1sc(Nc2ccc(O)cc2)nc1O,-,2.24µM,14.1µM[quencher],-,-,-
C[C@H]1COC(=O)O1,.,.,.,-,-,.
O=C(Cn1c(=O)n(Cc2ccc(F)cc2)c(=O)c2sc3ccccc3c21)NCc1ccccc1,.,-,-,-,-,?
CCOC(=O)C1=C(C)NC2=C(C(=O)c3ccccc32)C1c1ccc([N+](=O)[O-])o1 (stereo unspecified),-,?,?,-,-,-
Cc1cnc(CNc2nc(-c3ccc(C(=O)N(C)C)cc3)nc3ccccc23)cn1,-,-,-,-,-,-
O=C1C2C3C=CC(C2C(=O)N1CN1CCOCC1)C1C2C(=O)N(CN4CCOCC4)C(=O)C2C31 (stereo unspecified),-[14.2 µM],.,.,.,.,.
CNC(=O)C1(C(F)(F)F)CC(CCCO)CCCO1 (stereo unspecified),.,.,.,-,-,.
O=c1[nH]c(/C=C2\C=Nc3ccccc32)c(O)n1Cc1ccccc1F,-,?,7.9µM[quencher],-,-,-
COC(=O)[C@H](Cc1ccccc1)NC(=O)O[C@@H]1Cc2cc(OC)ccc2O[C@H]1c1cccc(OC)c1,-,-,-,-,-,-
Cc1nn(-c2ccccc2)c(N2CCCC2)c1/C=N/Nc1ccc(S(=O)(=O)Nc2ccccc2)cc1[N+](=O)[O-],-,-,-,-,-,-
NS(=O)(=O)c1ccc(N/N=C/c2ccc(O)cc2O)c([N+](=O)[O-])c1,-,2.24µM,?,-,-,-
